# Data taken from PubChem BioAssay.
# Inconclusive results are not listed. Activity calls are given as the source filed them.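 Rule for the calls, unless noted: active = normalized viability below 100% at a tested concentration; inactive = the rest.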
# Tests used:
# [1] = viability loss in pontine glioma line – cell-based, JHH-DIPG-1, MIPE4.0, CellTiter-Glo, qHTS, dose response (AID 1347062; cut-off not given, nearly all actives have AC50 up to about 27 µM;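 for AC50: cells exposed to compound for two days before readout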); details: JHH-DIPG-1 viability, CellTiter-Glo ATP luminescence
# [2] = viability loss in pontine glioma line – cell-based, SU-DIPG-IV, MIPE4.0, CellTiter-Glo, qHTS, dose response (AID 1347063; cut-off not given, nearly all actives have AC50 up to about 30 µM;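 note: compound exposure lasted 48 hours before the viability readout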); details: CellTiter-Glo ATP luminescence
# [3] = viability loss in pontine glioma line – cell-based, SU-DIPG-XIII, MIPE5.0, CellTiter-Glo, qHTS, dose response (AID 1347064; cut-off not given, nearly all actives have AC50 up to about 23 µM;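 for AC50: cells exposed to compound for 48 hours before the viability read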); details: CellTiter-Glo ATP luminescence
# [4] = viability loss in pontine glioma line – cell-based, SU-DIPG-XXV, MIPE5.0, CellTiter-Glo, qHTS, dose response (AID 1347065; cut-off not given, nearly all actives have AC50 up to about 26 µM;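 note: cells exposed to compound for 48 hours before ATP readout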); details: CellTiter-Glo ATP luminescence
# [5] = growth inhibition of DIPG cells – cell-based, MIPE4.0 library, CellTiter-Glo luminescence, qHTS (AID 1347066; cut-off not given, nearly all actives have AC50 up to about 30 µM;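 note: cells exposed to compound for 48 hours before readout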); details: SU-DIPG-VI viability, CellTiter-Glo ATP luminescence
# [6] = JHH-DIPG-1 glioma cell viability, MIPE5.0 library, CellTiter-Glo luminescence, qHTS (AID 1347067; cut-off not given, nearly all actives have AC50 up to about 26 µM;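 note: cells exposed to compound for 48 hours before readout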); details: JHH-DIPG-1 glioma viability, CellTiter-Glo ATP luminescence
# [7] = growth inhibition of DIPG cells – cell-based, MIPE5.0 library, qHTS (AID 1347068; cut-off not given, nearly all actives have IC50 up to about 30 µM); details: SU-DIPG-XXV viability
# [8] = viability loss with induced miR-34 in A549 – imaging, A549 dox-inducible miR-34, nuclei and caspase counts, primary screen (AID 1347080;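 active = compounds whose cell count with miR-34 switched on is under 0.7 times the count with it off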); details: A549 miR-34 inducible, Hoechst nuclei count, 48 h
# [9] = compounds altering HSF1 focus formation in cells – imaging, Selleck Cancer Library (AID 1347162; in the data active = plate-normalised HSF1 focus index below about 0.46); details: human cells, HSF1 nuclear foci imaging, at 10 µM; SSMD: measured here: HSF1 foci SSMD mean; cell count: measured here: cell number; plate-normalised HSF1 focus index: stronger effect = lower value
# [10] = MELAS cybrid and Rieske KO viability enhancers – cell-based, MELAS cybrids, Rieske KO mouse fibroblasts, CellTiter-Glo, primary screen (AID 1508586;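 active = mean z-score across replicates of 1.96 or higher in either the MELAS or the Rieske mutant cell line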;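 note: z relative to plate mean and SD of compound and empty wells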); details: low glucose
# [11] = drug combination growth inhibition, ovarian cancer – cell-based, oncology-focused library, rucaparib conditional, profiling panel (AID 1508598); details: patient-derived ovarian cancer cells, CellTiter-Glo viability, 144 h, stronger effect = lower value
# [12] = viability loss in pontine glioma line – cell-based, SU-DIPG-XIII, MIPE4.0, CellTiter-Glo, qHTS, dose response (AID 1347061; cut-off not given, nearly all actives have AC50 up to about 37 µM;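 note: cells exposed to compound for 48 hours before readout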); details: CellTiter-Glo ATP luminescence
smiles,measurement,setting,value
CC1(O)CC(c2nc(-c3ccc4ccc(-c5ccccc5)nc4c3)c3c(N)nccn23)C1 (stereo unspecified),AC50,[1],1.48 µM (active)
same,AC50,[2],14.8 µM (active)
same,AC50,[3],0.59 µM (active)
same,AC50,[4],0.332 µM (active)
same,AC50,[5],0.332 µM (active)
same,AC50,[6],11.8 µM (active)
same,outcome,[7],inactive
same,fold change,"[8]; stronger effect = lower value, cell number ratio, induced over uninduced",1.03 (inactive)
same,fold change,[8]; measured here: relative caspase fold change +Dox/-Dox,0.898
same,cell count,"[8]; measured here: total cells with miR-34 induction, stronger effect = lower value",2240
same,cell count,[8]; measured here: total cells without miR-34 induction,2180
same,SSMD,[9],1.94
same,cell count,[9],6580
same,plate-normalised HSF1 focus index,[9],1.1 (inactive)
same,z-score,"[10]; MELAS cybrid survival, CellTiter-Glo 48 h, stronger effect = higher value",-0.422 (inactive)
same,z-score,"[10]; Rieske KO mouse fibroblast survival, CellTiter-Glo 72 h",0.283
same,viability,"[11]; at 0.000305 µM, OCI-C5x cells, with rucaparib 10 µM, 100% = cells with rucaparib alone",114% (inactive)
same,viability,"[11]; at 0.000305 µM, OCI-C5x cells, without rucaparib",139% (inactive)
same,viability,"[11]; at 0.000305 µM, OCI-P5x cells, with rucaparib 20 µM, 100% = cells with rucaparib alone",109% (inactive)
same,viability,"[11]; at 0.000305 µM, OCI-P5x cells, without rucaparib",106% (inactive)
same,viability,"[11]; at 0.00122 µM, OCI-C5x cells, with rucaparib 10 µM, 100% = cells with rucaparib alone",121% (inactive)
same,viability,"[11]; at 0.00122 µM, OCI-C5x cells, without rucaparib",130% (inactive)
same,viability,"[11]; at 0.00122 µM, OCI-P5x cells, with rucaparib 20 µM, 100% = cells with rucaparib alone",104% (inactive)
same,viability,"[11]; at 0.00122 µM, OCI-P5x cells, without rucaparib",104% (inactive)
same,viability,"[11]; at 0.00488 µM, OCI-C5x cells, with rucaparib 10 µM, 100% = cells with rucaparib alone",111% (inactive)
same,viability,"[11]; at 0.00488 µM, OCI-C5x cells, without rucaparib",124% (inactive)
same,viability,"[11]; at 0.00488 µM, OCI-P5x cells, with rucaparib 20 µM, 100% = cells with rucaparib alone",99.9% (active)
same,viability,"[11]; at 0.00488 µM, OCI-P5x cells, without rucaparib",105% (inactive)
same,viability,"[11]; at 0.0195 µM, OCI-C5x cells, with rucaparib 10 µM, 100% = cells with rucaparib alone",115% (inactive)
same,viability,"[11]; at 0.0195 µM, OCI-C5x cells, without rucaparib",127% (inactive)
same,viability,"[11]; at 0.0195 µM, OCI-P5x cells, with rucaparib 20 µM, 100% = cells with rucaparib alone",104% (inactive)
same,viability,"[11]; at 0.0195 µM, OCI-P5x cells, without rucaparib",106% (inactive)
same,viability,"[11]; at 0.0781 µM, OCI-C5x cells, with rucaparib 10 µM, 100% = cells with rucaparib alone",114% (inactive)
same,viability,"[11]; at 0.0781 µM, OCI-C5x cells, without rucaparib",133% (inactive)
same,viability,"[11]; at 0.0781 µM, OCI-P5x cells, with rucaparib 20 µM, 100% = cells with rucaparib alone",101% (inactive)
same,viability,"[11]; at 0.0781 µM, OCI-P5x cells, without rucaparib",113% (inactive)
same,viability,"[11]; at 0.313 µM, OCI-C5x cells, with rucaparib 10 µM, 100% = cells with rucaparib alone",133% (inactive)
same,viability,"[11]; at 0.313 µM, OCI-C5x cells, without rucaparib",57.9% (active)
same,viability,"[11]; at 0.313 µM, OCI-P5x cells, with rucaparib 20 µM, 100% = cells with rucaparib alone",88.6% (active)
same,viability,"[11]; at 0.313 µM, OCI-P5x cells, without rucaparib",96% (active)
same,viability,"[11]; at 1.25 µM, OCI-C5x cells, with rucaparib 10 µM, 100% = cells with rucaparib alone",145% (inactive)
same,viability,"[11]; at 1.25 µM, OCI-C5x cells, without rucaparib",134% (inactive)
same,viability,"[11]; at 1.25 µM, OCI-P5x cells, with rucaparib 20 µM, 100% = cells with rucaparib alone",41.3% (active)
same,viability,"[11]; at 1.25 µM, OCI-P5x cells, without rucaparib",66.2% (active)
same,viability,"[11]; at 5 µM, OCI-C5x cells, with rucaparib 10 µM, 100% = cells with rucaparib alone",168% (inactive)
same,viability,"[11]; at 5 µM, OCI-C5x cells, without rucaparib",153% (inactive)
same,viability,"[11]; at 5 µM, OCI-P5x cells, with rucaparib 20 µM, 100% = cells with rucaparib alone",7.72% (active)
same,viability,"[11]; at 5 µM, OCI-P5x cells, without rucaparib",32.8% (active)
CNC(=O)[C@H](Cc1ccccc1)NC(=O)[C@H](CC(C)C)[C@H](CSc1cccs1)C(=O)NO,outcome,[12],inactive
same,outcome,[5],inactive
same,outcome,[6],inactive
same,outcome,[7],inactive
Cc1cn2c(-c3cn[nH]c3)cnc2c(Nc2ccc(C(=O)N3CCNCC3)cc2F)n1,AC50,[12],23.5 µM (active)
same,AC50,[5],18.7 µM (active)
CCOC(=O)N1CCN(/[N+]([O-])=N/Oc2cc(O/N=[N+](\[O-])N3CCN(C(=O)OCC)CC3)c([N+](=O)[O-])cc2[N+](=O)[O-])CC1,AC50,[1],9.35 µM (active)
same,AC50,[2],23.5 µM (active)
CCCCCCCc1ccc(CCc2cccc(O)c2C(=O)O)cc1,outcome,[1],inactive
same,outcome,[2],inactive
same,outcome,[4],inactive
same,outcome,[6],inactive
same,outcome,[7],inactive
same,SSMD,[9],0.921
same,cell count,[9],6030
same,plate-normalised HSF1 focus index,[9],1.06 (inactive)
Cc1cccc(-c2nn(C(=S)Nc3ccccc3)cc2-c2ccnc3ccccc23)n1,outcome,[1],inactive
same,outcome,[2],inactive
same,outcome,[3],inactive
same,outcome,[4],inactive
same,outcome,[5],inactive
same,outcome,[6],inactive
same,outcome,[7],inactive
